Common to all, as to format: functional
Experiment [1] concerns Plasmodium falciparum. Briefly: GSK_TCMDC: Inhibition of Plasmodium falciparum 3D7 in whole red blood cells, using parasite LDH activity as an index of growth. Test compounds present at 2uM.
Experiment [2] concerns Plasmodium falciparum. Description: GSK_TCMDC: Inhibition of Plasmodium falciparum Dd2 in whole red blood cells, using parasite LDH activity as an index of growth. Test compounds present at 2uM.
The test system of experiment [3] is HepG2. Description: GSK_TCMDC: Percent inhibition of human HepG2 cell line. Test compounds present at 10uM.

In general, Inhibition refers to the drop in the measured response relative to a control, in per cent. Lower therefore signals little suppression. `CCCc1cc(N2CCC(c3ccccc3)(N3CCCCC3)CC2)nc(Nc2ccc(OC)cc2)n1`: the values for the Inhibition in experiment [1], in experiment [2] and in experiment [3] were 81%, 28% and 13%, respectively.

For `CCOC(=O)N1NC(=O)N(c2ccccc2)C1(c1ccccc1)c1ccccc1`, the Inhibition in experiment [1] is reported as 96%; in experiment [2], 82%; in experiment [3], 5%.

As to `COc1ccc2c(c1)Sc1ccccc1C(N1CCN(CCO)CC1)C2.Cl` (stereo not drawn), the Inhibition in experiment [1] was 95%; in experiment [2], 4%; in experiment [3], 11%.

With `Cc1cc(O)c(-c2ccc(Sc3ccc(Cl)cc3)cc2)c(C)n1`, the Inhibition in experiment [1] was determined as 92%; in experiment [2], 84%; in experiment [3] it was 0%.

As for `NCC1CCCN1Cc1ccc(-c2ccc(-c3nc4cc(C(F)(F)F)ccc4[nH]3)cc2)cc1.O=C(O)C(F)(F)F` (stereo not drawn), the Inhibition in experiment [1] came to 100%; in experiment [2], 98%; in experiment [3] it was 35%.

Take `O=C(C=Cc1ccc(Cl)c(Cl)c1)NCCCCCN1CCCC(CCCNC(=O)/C=C/c2ccccc2)C1` (stereo not drawn): the Inhibition in experiment [1] is listed as 98%; in experiment [2], 12%; in experiment [3], 92%.

For `Cc1cccc2[nH]c(-c3cc(-c4cccc(Cl)c4)cnc3N)nc12.O=C(O)C(F)(F)F`, the Inhibition worked out at 100% in experiment [1], 99% in experiment [2] and 32% in experiment [3].

Take `COc1ccc(CNCC2CCC(CNCCc3ccccc3)CC2)cc1Cl` (stereo not drawn): the Inhibition was 100% in experiment [1], 29% in experiment [2] and 23% in experiment [3].

For `COc1ccccc1Nc1nc(NC2CCN(C)CC2)cc(-c2cccc(C(F)(F)F)c2)n1.O=C(O)C(F)(F)F`, the Inhibition in experiment [1] is on record as 95%; in experiment [2], 71%; in experiment [3] it was 100%.

Turning to `O=C(O)c1cc(OCC(O)COc2ccc(O)c(C(=O)O)c2)ccc1O`, the Inhibition is recorded as 99% in experiment [1], 6% in experiment [2] and 9% in experiment [3].

Take `COc1cc(NC(=O)N2CCc3ccc(OCCN(C(C)C)C(C)C)cc32)cc(C(F)(F)F)c1.O=C(O)C(F)(F)F`: the Inhibition in experiment [1] worked out at 100%; in experiment [2], 97%; in experiment [3] it was 6%.

As to `CCC1CN2CCc3cc(OC)c(OC)cc3C2CC1CC1NCCc2cc(OC)c(OC)cc21.Cl` (stereo not drawn), the values for the Inhibition in experiment [1], in experiment [2] and in experiment [3] were 100%, 98% and 42%, respectively.

With `COc1ccccc1-c1csc(C(=O)NCC2CCN(Cc3ccc(C(C)(C)C)cc3)C2)c1.O=C(O)C(F)(F)F` (stereo not drawn), the Inhibition was found to be 93% in experiment [1], 11% in experiment [2] and 29% in experiment [3].

With `COc1ccc2nccc([C@@H](O)CN3CCC(NCCOc4ccc(F)cc4F)CC3)c2c1.O=C(O)C(=O)O`, the values for the Inhibition in experiment [1], in experiment [2] and in experiment [3] were 100%, 68% and 13%, respectively.

For `Cc1noc(-c2ccc(NC[C@@H](C)NC[C@H](O)c3cccc(Cl)c3)cc2)n1`, the Inhibition in experiment [1] amounted to 97%; in experiment [2] it was 84%; in experiment [3] it was 11%.

Regarding `COc1ccc(CCn2c(=N)c(C(=O)NCc3ccccc3)cc3c(=O)n4cccc(C)c4nc32)cc1`, the results for the Inhibition in experiment [1], in experiment [2] and in experiment [3] were 100%, 37% and 29%, respectively.

For the molecule `CCCCN(CCCC)CCCCCCNc1c2ccccc2nc2ccccc12.Cl`, the Inhibition turned out to be 95% in experiment [1], 87% in experiment [2] and 49% in experiment [3].

`CCc1cccc(-n2c(=O)c3cccnc3n2CC(=O)NC2CCCC2)c1`: the Inhibition in experiment [1] amounted to 94%; in experiment [2] it was 13%; in experiment [3] it was 2%.

With `CNC(=O)CC(=O)NCCc1ccc(Cl)cc1`, the figures for the Inhibition in experiment [1], in experiment [2] and in experiment [3] were 99%, 1% and 0%, respectively.

In the case of `Cl.OC(c1ccccc1)C1CN(CCC2CC3CCC2C3)CCC1(O)c1ccccc1` (stereo not drawn), the figures for the Inhibition in experiment [1], in experiment [2] and in experiment [3] were 97%, 99% and 0%, respectively.

For `COc1ccc2nc(-c3ccc(C(=O)NCCCN4CCN(c5cc(Cl)ccc5OC)CC4)cc3OC)[nH]c2c1`, the Inhibition is given as 100% in experiment [1], 24% in experiment [2] and 0% in experiment [3].

As to `COc1ccc(-c2ccc(NC(=O)c3ccc(Cl)cc3)cc2)cc1CN1CCN(C)CC1.O=C(O)C(F)(F)F`, the Inhibition was 86% in experiment [1], 23% in experiment [2] and 36% in experiment [3].

Consider `Nc1nc(N)c2cc(C(F)(F)F)ccc2n1`, for which the figures for the Inhibition in experiment [1], in experiment [2] and in experiment [3] were 80%, 1% and 8%, respectively.

`CC(C)(C)NCc1cc(Nc2ccnc3cc(Cl)ccc23)ccc1F`: the Inhibition in experiment [1] came to 100%; in experiment [2], 100%; in experiment [3] it was 21%.

For the molecule `CCCCCNc1nc2nc(N)nc(N)c2nc1-c1ccccc1.Cl`, the Inhibition in experiment [1] was 91%; in experiment [2], 0%; in experiment [3], 9%.

Consider `N=C(N)Nc1nc(-c2ccc(NCc3ccc(CNc4cccc(-c5csc(NC(=N)N)n5)c4)cc3)cc2)cs1`, for which the Inhibition in experiment [1] turned out to be 100%; in experiment [2], 99%; in experiment [3], 11%.

`Cc1cc(CN2CCCN(c3ccc4c(c3)CCN(Cc3ccc(-c5ncc[nH]5)cc3)CC4)CC2)n(C)n1`: the Inhibition in experiment [1] came to 86%; in experiment [2], 8%; in experiment [3], 5%.

As to `O=C(NCc1cccc(F)c1)Nc1ccc(-c2cccc(-c3nc4cc(F)ccc4[nH]3)c2)cc1`, the Inhibition in experiment [1] is reported as 88%; in experiment [2], 2%; in experiment [3] it was 31%.

In the case of `O=C(COC(=O)c1cccc(S(=O)(=O)N2CCc3ccccc32)c1)NNC(=O)c1cccs1`, the Inhibition in experiment [1] is reported as 96%; in experiment [2], 4%; in experiment [3] it was 4%.

As for `COc1ccccc1C1CN(CCNC(=O)c2nc(C)c[nH]2)Cc2ccccc2O1` (stereo not drawn), the results for the Inhibition in experiment [1], in experiment [2] and in experiment [3] were 90%, 86% and 4%, respectively.

For `Cc1ccc(OC2CCN(c3ccc(C(=O)NC4CC4)cn3)CC2)cc1`, the results for the Inhibition in experiment [1], in experiment [2] and in experiment [3] were 87%, 75% and 11%, respectively.

Values taken from ChEMBL document CHEMBL1157539, “Thousands of chemical starting points for antimalarial lead identification” (Nature, 2010).
